Test results from paper PMC6792352, “Limited Chemical Structural Diversity Found to Modulate Thyroid Hormone Receptor in the Tox21 Chemical Library” (Environmental Health Perspectives, 2019).
Where a name gives a salt, the structure may show the parent alone.

test system: thyroid hormone receptor (endogenous TRα and TRβ); set-up: species or system GH3-TRE-Luc (rat pituitary); GH3-TRE-Luc luciferase reporter, antagonist mode against 1 nM T3, loss of signal, qHTS; details: read-out: Average AC50 (uM) GH3-TRE-Antag, antagonist mode, 1 nM T3, no GH3 cytotoxicity hit

SMILES	AC50 [µM]
Cc1cc(C(C)(C)c2ccc(O)c(C)c2)ccc1O [3,3'-Dimethylbisphenol A]	33.1
OC1CCCCCCCCCCC1 [Cyclododecanol]	47.7
O=P(c1ccccc1)(c1ccccc1)c1ccccc1 [Triphenylphosphine oxide]	58.7
CCCCC(C#N)(Cn1cncn1)c1ccc(Cl)cc1 (stereo not drawn) [Myclobutanil]	79
CCC(C)(C)c1ccc(O)cc1 [4-(2-Methylbutan-2-yl)phenol]	> 50
c1csc(SSc2cccs2)c1 [2-Thienyl disulfide]	57.5
CC(C)[C@H](C(=O)O[C@H](C#N)c1cccc(Oc2ccccc2)c1)c1ccc(Cl)cc1 [Esfenvalerate]	48
COc1ccc(-c2coc3cc(O)cc(O)c3c2=O)cc1 [Biochanin A]	67
Nc1c2ccccc2nc2ccccc12 [9-Aminoacridine, monohydrochloride, monohydrate]	3.62
O=c1oc2ccccc2c(O)c1Cc1c(O)c2ccccc2oc1=O [Dicumarol]	12.7
Nc1cc(S(=O)(=O)O)cc2cc(S(=O)(=O)O)cc(O)c12 [Monosodium 8-amino-1-naphthol-3,6-disulfonate monohydrate]	52.6
c1ccc(-c2cccc(-c3ccccc3)c2)cc1 [1,1':3',1''-Terphenyl]	50.3
C=CC(C)(O)CC/C=C(\C)CCC=C(C)C (stereo not drawn) [trans-Nerolidol]	9.85
COC(=O)Nc1nc2ccc([S+]([O-])c3ccccc3)cc2[nH]1 (stereo not drawn) [Oxfendazole]	12.2
Cc1c(COC(=O)[C@@H]2[C@H](/C=C(\Cl)C(F)(F)F)C2(C)C)cccc1-c1ccccc1 (racemic) [Bifenthrin]	17.5
CC[C@H]1OC(=O)[C@H](C)C(=O)[C@H](C)[C@@H](O[C@@H]2O[C@H](C)C[C@H](N(C)C)[C@H]2O)[C@](C)(OC)C[C@@H](C)C(=O)[C@H](C)[C@H]2N(CCCCn3cnc(-c4cccnc4)c3)C(=O)O[C@]12C [Telithromycin]	22.2
CCO[Si](CC(C)C)(OCC)OCC [Triethoxy(2-methylpropyl)silane]	66.1
CC[C@H](C)C(=O)O[C@H]1CCC=C2C=C[C@H](C)[C@H](CC[C@@H]3C[C@@H](O)CC(=O)O3)[C@H]21 [Mevastatin]	30.9

SMILES	AC50 [µM]
CC(C)[C@@H](C)/C=C/[C@@H](C)[C@H]1CC[C@H]2/C(=C/C=C3\C[C@@H](O)CC[C@@H]3C)CCC[C@]12C [Dihydrotachysterol]	26.8
CCCCCCCCCCCCCCCC(=O)OC[C@H](O)[C@H]1OC(=O)C(O)=C1O [Ascorbyl palmitate]	> 50
C=C1C[C@H]2[C@@H]3C=C(C)C4=CC(=O)CC[C@]4(C)[C@H]3CC[C@]2(C)[C@@]1(OC(C)=O)C(C)=O [Melengestrol acetate]	26.6
COc1ccc(C(CN(C)C)C2(O)CCCCC2)cc1 (stereo not drawn) [Venlafaxine hydrochloride]	71
CCN(CC)CCOc1ccc2c(c1)C(=O)c1cc(OCCN(CC)CC)ccc1-2 [Tilorone]	17.6
CO[C@@H]1[C@H](OC(=O)/C=C/C=C/C=C/C=C/C(=O)O)CC[C@]2(CO2)[C@H]1[C@@]1(C)O[C@@H]1CC=C(C)C [Fumagillin]	0.0177
COC(=O)c1c(Cl)c(Cl)c(C(=O)OC)c(Cl)c1Cl [Chlorthal-dimethyl]	72.5
CCOC(=O)OC1=C(c2cc(C)ccc2C)C(=O)N[C@]12CC[C@@H](OC)CC2 [Spirotetramat]	69.7
O=C(/C=C/c1ccc([N+](=O)[O-])cc1)c1ccccc1 [4-Nitrochalcone]	49.3
CCCCC/C=C\C/C=C\C/C=C\CCCCC(=O)O [Gamolenic acid]	22.9
C(COCC1CO1)OCC1CO1 (stereo not drawn) [Ethylene glycol diglycidyl ether]	38
CC(C)Oc1ccc2c(=O)c(-c3ccccc3)coc2c1 [Ipriflavone]	25
CCC(=O)O[C@]1(C(=O)CCl)[C@@H](C)C[C@H]2[C@@H]3C[C@H](F)C4=CC(=O)C=C[C@]4(C)[C@@]3(F)[C@@H](O)C[C@@]21C [Halobetasol propionate]	42.4
CCCCOCCOC(=O)COc1cc(Cl)c(Cl)cc1Cl [2,4,5-T-butotyl]	80.4
S=C(NC1CCCCC1)NC1CCCCC1 [N,N'-Dicyclohexylthiourea]	58.2
CC(=O)[C@H]1[C@H](C#N)C[C@H]2[C@@H]3CC=C4C[C@@H](O)CC[C@]4(C)[C@H]3CC[C@@]21C [Pregnenolone carbonitrile]	13.1
CCN(CC)c1ccc2c(C)cc(=O)oc2c1 [7-Diethylamino-4-methylcoumarin]	85.7
O=c1cc(-c2ccccc2)oc2ccc3ccccc3c12 [5,6-Benzoflavone]	7.88
